# PMC7862700, “An all-to-all approach to the identification of sequence-specific readers for epigenetic DNA modifications on cytosine”
# What was measured:
# Experiment in all cases: DAPPL (digital affinity profiling via proximity ligation, sequencing); 10 mM Tris-HCl pH 7.5, 50 mM NaCl, 1 mM DTT, 4% glycerol, room temperature, 30 min; GST-TFs on glutathione beads, 16-mer random dsDNA library, 0.1% formaldehyde crosslink after washing; high values mean tight binding
# FLI1 = molecular target: T1, FLI1 (Homo sapiens, UniProt Q01543 1-452); conditions: protein: recombinant; tags: N-terminal GST; dsDNA, one strand shown
# T1 sequence: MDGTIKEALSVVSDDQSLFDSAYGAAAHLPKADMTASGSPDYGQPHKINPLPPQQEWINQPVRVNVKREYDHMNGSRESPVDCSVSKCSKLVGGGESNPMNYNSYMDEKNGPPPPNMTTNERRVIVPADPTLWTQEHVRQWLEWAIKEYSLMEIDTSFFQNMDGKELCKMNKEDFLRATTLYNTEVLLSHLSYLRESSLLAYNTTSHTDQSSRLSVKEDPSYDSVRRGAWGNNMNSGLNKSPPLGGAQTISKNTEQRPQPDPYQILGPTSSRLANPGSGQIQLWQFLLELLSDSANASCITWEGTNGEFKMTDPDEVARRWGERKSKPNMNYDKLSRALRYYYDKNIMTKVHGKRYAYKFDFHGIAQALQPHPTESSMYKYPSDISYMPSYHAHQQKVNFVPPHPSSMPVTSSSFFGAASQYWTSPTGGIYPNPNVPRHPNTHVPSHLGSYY
# Outline: (§1)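 Pools were built from human transcription factors expressed in yeast as GST fusions, captured on glutathione beads and DNA-barcoded, along with a tag-only sample. Incubation with 200 nmole of a 16-mer random double-stranded DNA library lasted 30 min at room temperature in Tris/NaCl/DTT/glycerol buffer, and was followed by washing, 0.1% formaldehyde crosslinking, proximity ligation, PCR amplification and Illumina NextSeq500 sequencing. Binding signal is the quotient of each hexamer's read frequency for a factor and its frequency for the tag-only sample.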
# ELK1 = molecular target: T2, ELK1 (Homo sapiens, UniProt P19419 1-428); conditions: protein: recombinant; tags: N-terminal GST; dsDNA, one strand shown
# T2 sequence: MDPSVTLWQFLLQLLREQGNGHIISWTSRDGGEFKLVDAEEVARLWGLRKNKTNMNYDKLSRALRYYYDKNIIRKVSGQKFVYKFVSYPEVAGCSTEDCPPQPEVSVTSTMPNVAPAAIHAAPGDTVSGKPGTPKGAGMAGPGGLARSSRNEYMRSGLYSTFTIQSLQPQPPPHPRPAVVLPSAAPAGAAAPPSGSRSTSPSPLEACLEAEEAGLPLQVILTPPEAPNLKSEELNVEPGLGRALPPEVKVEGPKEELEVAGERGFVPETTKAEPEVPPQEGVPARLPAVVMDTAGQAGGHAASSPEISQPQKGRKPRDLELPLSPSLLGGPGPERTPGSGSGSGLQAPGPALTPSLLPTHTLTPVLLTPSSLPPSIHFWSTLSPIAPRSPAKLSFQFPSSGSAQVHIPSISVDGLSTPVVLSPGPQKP
# Outline: as §1
# GABPA = molecular target: T3, GABPA (Homo sapiens, UniProt Q06546 1-454); conditions: protein: recombinant; tags: N-terminal GST; dsDNA, one strand shown
# T3 sequence: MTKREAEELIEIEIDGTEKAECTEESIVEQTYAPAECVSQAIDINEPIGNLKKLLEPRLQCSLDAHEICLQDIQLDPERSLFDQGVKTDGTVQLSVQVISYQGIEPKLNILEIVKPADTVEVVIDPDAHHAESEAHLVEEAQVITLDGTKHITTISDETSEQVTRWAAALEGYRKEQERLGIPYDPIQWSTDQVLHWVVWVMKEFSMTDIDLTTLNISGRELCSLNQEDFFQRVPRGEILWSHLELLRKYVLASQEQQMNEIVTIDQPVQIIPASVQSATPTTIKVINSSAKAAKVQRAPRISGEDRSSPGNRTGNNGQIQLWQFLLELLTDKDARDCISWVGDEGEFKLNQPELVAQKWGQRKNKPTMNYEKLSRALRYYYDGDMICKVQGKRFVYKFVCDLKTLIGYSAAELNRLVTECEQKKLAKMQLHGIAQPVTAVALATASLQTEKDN
# Outline: as §1
# ERG = molecular target: T4, ERG (Homo sapiens, UniProt P11308 1-479); conditions: protein: recombinant; tags: N-terminal GST; dsDNA, one strand shown
# T4 sequence: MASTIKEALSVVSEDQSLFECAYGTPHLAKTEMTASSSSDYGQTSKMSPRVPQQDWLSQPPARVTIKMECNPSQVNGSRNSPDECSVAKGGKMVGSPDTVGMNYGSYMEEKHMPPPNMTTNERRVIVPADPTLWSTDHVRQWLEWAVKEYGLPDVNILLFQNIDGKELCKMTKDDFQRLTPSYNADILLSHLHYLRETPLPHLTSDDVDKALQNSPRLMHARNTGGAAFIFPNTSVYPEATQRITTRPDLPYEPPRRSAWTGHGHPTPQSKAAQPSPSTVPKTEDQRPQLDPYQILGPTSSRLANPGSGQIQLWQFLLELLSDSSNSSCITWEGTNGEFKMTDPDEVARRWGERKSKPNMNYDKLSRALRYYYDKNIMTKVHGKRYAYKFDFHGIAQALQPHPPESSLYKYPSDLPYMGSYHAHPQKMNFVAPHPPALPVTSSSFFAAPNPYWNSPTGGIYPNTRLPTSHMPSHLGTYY
# Outline: as §1
# ELF1 = ELF1 (Homo sapiens, UniProt P32519 1-619); conditions: protein: recombinant; tags: N-terminal GST; dsDNA, one strand shown
# Chain of ELF1 (P32519 whole entry): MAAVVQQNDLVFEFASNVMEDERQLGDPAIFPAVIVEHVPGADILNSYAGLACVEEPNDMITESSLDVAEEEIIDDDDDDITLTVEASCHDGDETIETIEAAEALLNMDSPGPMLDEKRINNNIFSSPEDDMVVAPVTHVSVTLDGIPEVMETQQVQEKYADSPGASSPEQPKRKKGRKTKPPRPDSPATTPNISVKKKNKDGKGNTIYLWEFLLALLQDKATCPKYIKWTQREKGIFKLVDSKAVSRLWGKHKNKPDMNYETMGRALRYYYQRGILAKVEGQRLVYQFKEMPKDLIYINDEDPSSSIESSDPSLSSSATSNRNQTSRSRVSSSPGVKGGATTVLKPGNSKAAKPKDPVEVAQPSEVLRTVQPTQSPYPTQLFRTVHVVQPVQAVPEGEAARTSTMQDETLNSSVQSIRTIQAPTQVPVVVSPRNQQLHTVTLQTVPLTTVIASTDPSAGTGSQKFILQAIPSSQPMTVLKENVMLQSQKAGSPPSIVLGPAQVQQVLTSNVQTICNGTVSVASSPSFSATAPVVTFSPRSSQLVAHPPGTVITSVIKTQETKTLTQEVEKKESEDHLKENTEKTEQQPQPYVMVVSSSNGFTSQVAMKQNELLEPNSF
# Outline: as §1
# EHF = molecular target: T5, EHF (Homo sapiens, UniProt Q9NZC4 1-300); conditions: protein: recombinant; tags: N-terminal GST; dsDNA, one strand shown
# T5 sequence: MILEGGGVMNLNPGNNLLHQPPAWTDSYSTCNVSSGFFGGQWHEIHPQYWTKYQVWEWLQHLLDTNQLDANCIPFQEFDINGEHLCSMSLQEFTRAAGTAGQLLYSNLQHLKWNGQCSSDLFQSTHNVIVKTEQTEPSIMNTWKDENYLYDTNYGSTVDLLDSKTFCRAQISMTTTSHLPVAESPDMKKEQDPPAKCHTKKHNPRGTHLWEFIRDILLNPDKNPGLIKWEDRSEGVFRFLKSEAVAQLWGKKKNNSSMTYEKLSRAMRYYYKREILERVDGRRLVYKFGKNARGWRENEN
# Outline: as §1
# SPI1 = SPI1 (Homo sapiens, UniProt P17947 1-270); conditions: protein: recombinant; tags: N-terminal GST; dsDNA, one strand shown
# Outline: as §1
# SPIB = SPIB (Homo sapiens, UniProt Q01892 1-262); conditions: protein: recombinant; tags: N-terminal GST; dsDNA, one strand shown
# Chain of SPIB (Q01892 whole entry): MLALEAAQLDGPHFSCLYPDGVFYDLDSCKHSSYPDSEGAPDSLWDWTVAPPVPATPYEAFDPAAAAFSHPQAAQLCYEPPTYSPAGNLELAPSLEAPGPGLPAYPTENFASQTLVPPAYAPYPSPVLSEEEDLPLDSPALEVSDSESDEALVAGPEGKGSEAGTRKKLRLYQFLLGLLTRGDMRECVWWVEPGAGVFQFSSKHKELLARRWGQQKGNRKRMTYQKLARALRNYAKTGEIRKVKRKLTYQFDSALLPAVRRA
# Outline: as §1
# ELK3 = molecular target: T6, ELK3 (Homo sapiens, UniProt P41970 1-407); conditions: protein: recombinant; tags: N-terminal GST; dsDNA, one strand shown
# T6 sequence: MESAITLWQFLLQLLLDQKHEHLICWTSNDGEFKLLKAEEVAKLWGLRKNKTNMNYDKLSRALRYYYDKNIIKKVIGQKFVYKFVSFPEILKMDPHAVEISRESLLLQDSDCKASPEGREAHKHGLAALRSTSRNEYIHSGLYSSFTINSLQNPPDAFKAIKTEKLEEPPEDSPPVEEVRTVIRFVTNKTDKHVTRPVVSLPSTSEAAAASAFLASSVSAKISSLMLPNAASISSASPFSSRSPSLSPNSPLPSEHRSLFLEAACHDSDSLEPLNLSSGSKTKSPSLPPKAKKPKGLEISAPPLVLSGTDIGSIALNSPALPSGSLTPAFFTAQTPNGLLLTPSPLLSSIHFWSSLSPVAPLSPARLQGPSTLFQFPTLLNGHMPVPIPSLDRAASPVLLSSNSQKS
# Outline: as §1
# FEV = molecular target: T7, FEV (Homo sapiens, UniProt Q99581 1-238); conditions: protein: recombinant; tags: N-terminal GST; dsDNA, one strand shown
# T7 sequence: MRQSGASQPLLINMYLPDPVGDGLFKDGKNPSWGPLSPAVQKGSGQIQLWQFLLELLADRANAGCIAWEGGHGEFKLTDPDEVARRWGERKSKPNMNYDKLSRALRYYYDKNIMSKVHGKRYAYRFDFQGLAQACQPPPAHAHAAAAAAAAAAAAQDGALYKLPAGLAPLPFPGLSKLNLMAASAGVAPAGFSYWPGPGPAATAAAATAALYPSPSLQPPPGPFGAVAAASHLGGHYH
# Outline: as §1
# ETV5 = ETV5 (Homo sapiens, UniProt P41161 1-510); conditions: protein: recombinant; tags: N-terminal GST; dsDNA, one strand shown
# Chain of ETV5 (P41161 whole entry): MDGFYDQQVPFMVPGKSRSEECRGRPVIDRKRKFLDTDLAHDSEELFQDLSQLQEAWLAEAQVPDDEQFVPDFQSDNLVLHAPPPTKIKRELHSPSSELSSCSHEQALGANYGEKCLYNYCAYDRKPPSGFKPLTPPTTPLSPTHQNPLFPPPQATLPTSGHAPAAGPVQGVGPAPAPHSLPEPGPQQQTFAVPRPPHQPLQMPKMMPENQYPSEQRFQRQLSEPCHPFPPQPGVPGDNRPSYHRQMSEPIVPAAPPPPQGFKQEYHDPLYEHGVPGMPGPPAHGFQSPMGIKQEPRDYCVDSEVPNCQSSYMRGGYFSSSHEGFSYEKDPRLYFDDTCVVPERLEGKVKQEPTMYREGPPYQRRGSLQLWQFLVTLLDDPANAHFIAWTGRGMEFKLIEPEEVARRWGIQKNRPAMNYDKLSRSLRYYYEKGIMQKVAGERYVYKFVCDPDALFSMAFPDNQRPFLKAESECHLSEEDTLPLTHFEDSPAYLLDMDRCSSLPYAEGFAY
# Outline: as §1
# HSF1 = HSF1 (Homo sapiens, UniProt Q00613 1-529); conditions: protein: recombinant; tags: N-terminal GST; chain copies: 3; dsDNA, one strand shown
# Chain of HSF1 (Q00613 whole entry): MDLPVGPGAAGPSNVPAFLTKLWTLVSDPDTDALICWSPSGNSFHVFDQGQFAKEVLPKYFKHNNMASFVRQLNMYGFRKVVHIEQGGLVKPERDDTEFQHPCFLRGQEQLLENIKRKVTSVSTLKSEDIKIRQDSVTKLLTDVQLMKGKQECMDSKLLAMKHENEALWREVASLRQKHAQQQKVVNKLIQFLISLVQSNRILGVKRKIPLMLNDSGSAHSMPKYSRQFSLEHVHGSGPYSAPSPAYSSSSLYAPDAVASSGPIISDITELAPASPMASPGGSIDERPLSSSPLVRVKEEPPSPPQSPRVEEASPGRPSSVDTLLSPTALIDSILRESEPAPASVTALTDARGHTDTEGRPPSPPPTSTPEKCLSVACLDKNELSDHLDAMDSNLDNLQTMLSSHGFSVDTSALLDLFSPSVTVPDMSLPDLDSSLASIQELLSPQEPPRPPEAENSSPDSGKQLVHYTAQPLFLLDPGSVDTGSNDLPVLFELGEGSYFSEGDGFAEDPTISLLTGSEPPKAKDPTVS
# Outline: as §1
# SPIC = molecular target: T8, SPIC (Homo sapiens, UniProt Q8N5J4 1-248); conditions: protein: recombinant; tags: N-terminal GST; dsDNA, one strand shown
# T8 sequence: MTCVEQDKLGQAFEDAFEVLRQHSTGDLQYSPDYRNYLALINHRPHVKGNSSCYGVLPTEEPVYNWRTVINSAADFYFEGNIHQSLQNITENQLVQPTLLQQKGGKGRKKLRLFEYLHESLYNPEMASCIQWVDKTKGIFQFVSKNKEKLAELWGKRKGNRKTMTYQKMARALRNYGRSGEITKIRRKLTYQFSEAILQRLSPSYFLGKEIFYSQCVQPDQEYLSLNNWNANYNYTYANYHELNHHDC
# Outline: as §1
# ELF4 = ELF4 (Homo sapiens, UniProt Q99607 1-663); conditions: protein: recombinant; tags: N-terminal GST; dsDNA, one strand shown
# Chain of ELF4 (Q99607 whole entry): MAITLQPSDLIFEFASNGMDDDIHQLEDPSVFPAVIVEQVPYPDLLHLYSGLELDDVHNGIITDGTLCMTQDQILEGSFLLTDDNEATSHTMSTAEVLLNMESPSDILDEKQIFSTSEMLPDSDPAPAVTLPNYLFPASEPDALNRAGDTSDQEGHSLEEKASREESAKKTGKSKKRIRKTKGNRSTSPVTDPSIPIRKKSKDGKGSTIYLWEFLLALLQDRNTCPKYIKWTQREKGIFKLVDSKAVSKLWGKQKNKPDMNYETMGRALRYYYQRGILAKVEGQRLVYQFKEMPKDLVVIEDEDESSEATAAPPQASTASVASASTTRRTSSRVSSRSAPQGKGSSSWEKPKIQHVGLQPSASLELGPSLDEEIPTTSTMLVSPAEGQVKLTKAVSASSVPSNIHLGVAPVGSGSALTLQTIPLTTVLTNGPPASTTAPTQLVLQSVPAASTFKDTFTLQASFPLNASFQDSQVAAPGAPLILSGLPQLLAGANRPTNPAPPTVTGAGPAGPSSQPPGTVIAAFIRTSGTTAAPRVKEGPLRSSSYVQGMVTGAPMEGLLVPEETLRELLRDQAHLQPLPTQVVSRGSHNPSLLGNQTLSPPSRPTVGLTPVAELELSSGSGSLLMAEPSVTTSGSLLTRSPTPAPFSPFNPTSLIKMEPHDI
# Outline: as §1
# ELK4 = molecular target: T9, ELK4 (Homo sapiens, UniProt P28324-2 1-405); conditions: protein: recombinant; tags: N-terminal GST; dsDNA, one strand shown
# T9 sequence: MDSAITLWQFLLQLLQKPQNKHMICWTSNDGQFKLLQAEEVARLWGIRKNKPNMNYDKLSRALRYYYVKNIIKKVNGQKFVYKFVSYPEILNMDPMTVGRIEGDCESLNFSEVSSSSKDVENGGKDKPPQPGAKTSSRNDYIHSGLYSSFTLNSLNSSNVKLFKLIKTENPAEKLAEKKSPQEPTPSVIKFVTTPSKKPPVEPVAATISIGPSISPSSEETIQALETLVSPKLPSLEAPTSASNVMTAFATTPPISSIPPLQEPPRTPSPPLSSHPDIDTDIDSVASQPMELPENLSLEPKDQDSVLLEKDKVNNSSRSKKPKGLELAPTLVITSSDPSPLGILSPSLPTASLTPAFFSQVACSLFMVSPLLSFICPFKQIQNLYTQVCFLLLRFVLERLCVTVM
# Outline: as §1
# ETV2 = molecular target: T10, ETV2 (Homo sapiens, UniProt O00321 1-342); conditions: protein: recombinant; tags: N-terminal GST; dsDNA, one strand shown
# T10 sequence: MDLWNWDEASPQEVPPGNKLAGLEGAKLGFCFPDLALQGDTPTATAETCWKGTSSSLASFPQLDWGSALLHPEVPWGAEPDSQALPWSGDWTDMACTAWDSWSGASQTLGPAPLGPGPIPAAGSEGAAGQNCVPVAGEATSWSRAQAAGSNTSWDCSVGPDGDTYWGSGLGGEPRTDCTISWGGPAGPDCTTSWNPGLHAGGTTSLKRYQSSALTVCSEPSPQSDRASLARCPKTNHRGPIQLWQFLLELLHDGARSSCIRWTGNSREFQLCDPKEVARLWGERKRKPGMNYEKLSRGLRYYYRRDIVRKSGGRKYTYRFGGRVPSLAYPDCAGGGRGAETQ
# Outline: as §1
# ELF3 = molecular target: T11, ELF3 (Homo sapiens, UniProt P78545 1-371); conditions: protein: recombinant; tags: N-terminal GST; dsDNA, one strand shown
# T11 sequence: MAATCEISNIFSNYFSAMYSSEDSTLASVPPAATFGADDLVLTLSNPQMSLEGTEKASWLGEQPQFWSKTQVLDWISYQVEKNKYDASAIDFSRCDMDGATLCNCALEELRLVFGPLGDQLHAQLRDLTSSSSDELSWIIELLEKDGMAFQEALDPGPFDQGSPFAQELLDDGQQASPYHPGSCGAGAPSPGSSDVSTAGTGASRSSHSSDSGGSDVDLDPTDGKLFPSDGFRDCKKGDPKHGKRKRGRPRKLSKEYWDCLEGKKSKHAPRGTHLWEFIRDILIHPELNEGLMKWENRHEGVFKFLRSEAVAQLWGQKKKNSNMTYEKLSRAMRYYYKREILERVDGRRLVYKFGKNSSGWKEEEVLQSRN
# Outline: as §1
# CRX = CRX (Homo sapiens, UniProt O43186 1-299); conditions: protein: recombinant; tags: N-terminal GST; dsDNA, one strand shown
# Chain of CRX (O43186 whole entry): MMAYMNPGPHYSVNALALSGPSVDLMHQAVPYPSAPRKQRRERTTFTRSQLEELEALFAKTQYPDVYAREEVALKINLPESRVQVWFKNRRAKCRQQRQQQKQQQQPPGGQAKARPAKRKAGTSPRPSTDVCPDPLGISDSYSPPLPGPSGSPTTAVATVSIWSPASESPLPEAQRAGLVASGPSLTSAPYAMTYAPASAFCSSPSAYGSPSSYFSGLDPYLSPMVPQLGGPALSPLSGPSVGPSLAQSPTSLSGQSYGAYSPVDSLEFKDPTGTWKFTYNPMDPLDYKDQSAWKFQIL
# Outline: as §1
# ETV1 = ETV1 (Homo sapiens, UniProt P50549 1-477); conditions: protein: recombinant; tags: N-terminal GST; dsDNA, one strand shown
# Chain of ETV1 (P50549 whole entry): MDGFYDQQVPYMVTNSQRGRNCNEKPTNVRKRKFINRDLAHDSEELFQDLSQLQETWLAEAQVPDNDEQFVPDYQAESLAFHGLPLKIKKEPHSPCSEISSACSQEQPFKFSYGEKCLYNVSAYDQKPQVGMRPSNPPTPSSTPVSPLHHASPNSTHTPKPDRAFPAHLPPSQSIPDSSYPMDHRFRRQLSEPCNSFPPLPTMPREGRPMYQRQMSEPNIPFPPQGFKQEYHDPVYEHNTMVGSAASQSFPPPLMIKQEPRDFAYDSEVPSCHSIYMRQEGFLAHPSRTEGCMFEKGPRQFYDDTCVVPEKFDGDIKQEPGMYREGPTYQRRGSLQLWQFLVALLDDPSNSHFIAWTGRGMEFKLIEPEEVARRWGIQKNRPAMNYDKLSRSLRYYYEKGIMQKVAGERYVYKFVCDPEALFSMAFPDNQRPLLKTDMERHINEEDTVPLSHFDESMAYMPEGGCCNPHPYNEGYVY
# Outline: as §1
sequence,measurement,setting,value
TTAATC,binding signal,FLI1,"1.28 fold enrichment (6-mer frequency, TF over GST control)"
same,binding signal,ELK1,"1.21 fold enrichment (6-mer frequency, TF over GST control)"
same,binding signal,GABPA,"1.2 fold enrichment (6-mer frequency, TF over GST control)"
same,binding signal,ERG,"1.17 fold enrichment (6-mer frequency, TF over GST control)"
same,binding signal,ELF1,"1.2 fold enrichment (6-mer frequency, TF over GST control)"
same,binding signal,EHF,"1.22 fold enrichment (6-mer frequency, TF over GST control)"
same,binding signal,SPI1,"1.21 fold enrichment (6-mer frequency, TF over GST control)"
same,binding signal,SPIB,"1.31 fold enrichment (6-mer frequency, TF over GST control)"
same,binding signal,ELK3,"1.31 fold enrichment (6-mer frequency, TF over GST control)"
same,binding signal,FEV,"1.19 fold enrichment (6-mer frequency, TF over GST control)"
same,binding signal,ETV5,"1.23 fold enrichment (6-mer frequency, TF over GST control)"
same,binding signal,HSF1,"3.29 fold enrichment (6-mer frequency, TF over GST control)"
same,binding signal,SPIC,"1.19 fold enrichment (6-mer frequency, TF over GST control)"
same,binding signal,ELF4,"1.26 fold enrichment (6-mer frequency, TF over GST control)"
same,binding signal,ELK4,"1.43 fold enrichment (6-mer frequency, TF over GST control)"
same,binding signal,ETV2,"1.13 fold enrichment (6-mer frequency, TF over GST control)"
same,binding signal,ELF3,"1.27 fold enrichment (6-mer frequency, TF over GST control)"
same,binding signal,CRX,"6.11 fold enrichment (6-mer frequency, TF over GST control)"
same,binding signal,ETV1,"1.33 fold enrichment (6-mer frequency, TF over GST control)"
